Source: PubChem BioAssay (EPA / NIEHS)
Where “and” joins values, the source holds several entries; their conditions need not be identical. Equal values may be shown once. Some compounds were tested as several samples or in several runs, with calls that do not always agree. Calls of active or inactive are those of the source. Rule for the calls: active = hit-call score of the fitted dose curve at least 0.9, where 1 is the maximum; inactive = score below 0.9.

Experiments:
[1] = target: Transcription factor E2F1 (Homo sapiens) (UniProt Q01094); assay: ATG_E2F_CIS: Attagene CIS-FACTORIAL HepG2 Assay for human E2F Transcription Factor 1 (AID 2282935); settings: HepG2 Attagene cis-reporter, E2F reporter RNA transcripts; actives raise or lower the signal
Chain of Transcription factor E2F1 (Homo sapiens) (Q01094 whole entry, looked up): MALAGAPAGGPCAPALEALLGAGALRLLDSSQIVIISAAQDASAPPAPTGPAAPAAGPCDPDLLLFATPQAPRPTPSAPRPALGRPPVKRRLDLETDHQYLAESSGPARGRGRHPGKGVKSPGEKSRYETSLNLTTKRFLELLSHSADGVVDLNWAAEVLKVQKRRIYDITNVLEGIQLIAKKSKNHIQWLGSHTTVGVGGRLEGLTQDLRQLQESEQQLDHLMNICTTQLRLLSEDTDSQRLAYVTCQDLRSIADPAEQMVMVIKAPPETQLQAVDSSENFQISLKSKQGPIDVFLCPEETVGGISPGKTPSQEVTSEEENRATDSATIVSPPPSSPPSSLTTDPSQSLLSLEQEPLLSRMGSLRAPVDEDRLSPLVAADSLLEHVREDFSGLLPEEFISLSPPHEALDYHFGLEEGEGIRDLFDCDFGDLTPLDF
Procedure, shortened: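 Gain or loss of reporter transcript, fitted against DMSO, reflects E2F1-driven transcription. Transiently transfected HepG2 dosed 24 h before RNA isolation. Quantified by fluorescent RT-PCR products separated by capillary electrophoresis.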

[2] = ATG_E_Box_CIS: Attagene CIS-FACTORIAL HepG2 Assay for human Enhancer Box (E-box) (AID 2282936); settings: HepG2 E-box cis-reporter transcription, actives raise or lower the signal
Procedure, shortened: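 E-box-driven reporter transcripts measured in transiently transfected HepG2 after 24 h exposure: RNA reverse-transcribed, PCR-amplified, fluorescently labelled, digested and resolved by capillary electrophoresis. Gain or loss relative to DMSO.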

[3] = ATG_M_61_CIS: Attagene CIS-FACTORIAL HepG2 Assay for M61 Transcription Factor (Internal Marker) (AID 2282937); settings: HepG2 Attagene CIS-FACTORIAL M61 internal marker reporter; actives raise or lower the signal
Procedure, shortened: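 This endpoint serves as an internal background control within a multiplexed HepG2 cis-reporter panel. Cells are exposed for 24 h; reporter mRNA is amplified, fluorescently labelled and sized by capillary electrophoresis, with DMSO as negative control.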

[4] = ATG_EGR_CIS: Attagene CIS-FACTORIAL HepG2 Assay for human Early Growth Response 1 (EGR1) (AID 2282938); settings: HepG2 Attagene CIS-FACTORIAL EGR reporter mRNA; actives raise or lower the signal
Procedure, shortened: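 HepG2, transient MRTU transfection (cis promoters), 24 h compound. RNA → RT (oligo-dT) → PCR → 6-FAM labelling → HpaI cut → CE fluorescence. Bidirectional fit, DMSO baseline.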

[5] = ATG_M_19_CIS: Attagene CIS-FACTORIAL HepG2 Assay for M19 Transcription Factor (Internal Marker) (AID 2282939); settings: HepG2 Attagene CIS-FACTORIAL M19 internal marker reporter; actives raise or lower the signal
Procedure, shortened: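 Transfect HepG2 with MRTU reporter library → dose chemical, 24 h → isolate total RNA, reverse-transcribe with oligo(dT) → PCR, 6-FAM label, HpaI cut (2 h, 37 C) → capillary electrophoresis. Bidirectional fit vs DMSO.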

[6] = ATG_ERE_CIS: Attagene CIS-FACTORIAL HepG2 Assay for Estrogen Response Element (ERE) (AID 2282940); settings: HepG2 ERE cis-reporter, Attagene RNA transcript; actives raise or lower the signal
Procedure, shortened: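 Transient MRTU transfection of human HepG2; cis-element promoters; 24 h dosing; total RNA → RT (oligo dT) → PCR → 6-FAM primer extension → HpaI digest → CE fluorescence. Bidirectional fit, DMSO baseline.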

[7] = ATG_Ets_CIS: Attagene CIS-FACTORIAL HepG2 Assay for human Erythroblast Transformation Specific (ETS) (AID 2282941); settings: HepG2 ETS cis-reporter transcription, actives raise or lower the signal
Procedure, shortened: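 Cis-regulated reporter mRNA induction in HepG2 (transient transfection), 24 h exposure, RT-PCR plus capillary electrophoresis detection; DMSO serves as negative control and baseline.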

[8] = target: Hepatocyte nuclear factor 3-beta (Homo sapiens) (UniProt Q9Y261); assay: ATG_FoxA2_CIS: Attagene CIS-FACTORIAL HepG2 Assay for human Forkhead box A2 (FOXA2) (AID 2282942); settings: HepG2 cis-reporter transcription factor activity, 24 h; actives raise or lower the signal
Chain of Hepatocyte nuclear factor 3-beta (Homo sapiens) (Q9Y261 whole entry, looked up): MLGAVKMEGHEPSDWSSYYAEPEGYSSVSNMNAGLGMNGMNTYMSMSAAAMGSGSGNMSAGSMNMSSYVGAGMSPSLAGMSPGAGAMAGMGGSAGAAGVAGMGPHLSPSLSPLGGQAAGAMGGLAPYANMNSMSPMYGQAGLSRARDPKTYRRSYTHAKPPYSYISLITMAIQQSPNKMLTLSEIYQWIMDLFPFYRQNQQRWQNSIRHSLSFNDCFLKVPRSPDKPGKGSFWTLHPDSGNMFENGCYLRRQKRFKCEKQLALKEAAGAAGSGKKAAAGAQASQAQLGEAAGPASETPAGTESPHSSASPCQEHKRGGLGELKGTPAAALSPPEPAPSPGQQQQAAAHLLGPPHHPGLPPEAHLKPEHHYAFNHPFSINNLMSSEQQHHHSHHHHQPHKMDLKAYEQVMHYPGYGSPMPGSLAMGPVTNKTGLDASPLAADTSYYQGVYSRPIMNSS
Procedure, shortened: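 Cells: HepG2, transient multiplex reporter transfection. Exposure 24 h. Detection: reporter-specific RT-PCR, fluorescent labelling, restriction digest, capillary electrophoresis. Analysis: bidirectional curve fit, DMSO as negative control.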

[9] = ATG_FoxO_CIS: Attagene CIS-FACTORIAL HepG2 Assay for human Forkhead box O (FoxO) (AID 2282943); settings: HepG2 Attagene cis-reporter, FoxO element, mRNA; actives raise or lower the signal
Procedure, shortened: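 Endogenous transcription factor activity read from multiplexed cis-promoter reporter transcripts in transiently transfected HepG2, 24 h after dosing. Reporter RNA measured via RT-PCR plus capillary electrophoresis of FAM-labeled products; gain or loss relative to DMSO.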

[10] = ATG_GATA_CIS: Attagene CIS-FACTORIAL HepG2 Assay for human GATA Binding Protein (AID 2282944); settings: HepG2 GATA cis-element reporter, Attagene multiplex mRNA; actives raise or lower the signal
Procedure, shortened: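 Transient MRTU transfection, HepG2, 24 h compound exposure. Total RNA → oligo(dT) RT → PCR → 6-FAM primer extension → HpaI cut → CE. Bidirectional fit vs DMSO.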

Measured: AC50

CCc1nn(C2CCCCC2)c2cc(C3(C#N)CCC(C(=O)O)CC3)ccc12 (stereo not given)
active: [6] 2.31 µM
inactive: all other assays above

CC1=C(/C=C/C(C)=C/C=C/C(C)=C/C(=O)O)C(C)(C)CCC1
inactive: [1] | [2] | [3] | [4] | [5] | [6] | [7] | [8] | [9] | [10]
active: [4] 21.5 µM | [6] 0.112 µM | [9] 44.4 µM

Oc1cccc(O)c1
not listed: [5]
inactive: all other assays above

CC[C@H](C)[C@@H](C(=O)O)n1sc2ccccc2c1=O
not listed: [5]
inactive: all other assays above

COCC(C)OCC(C)O (stereo not given)
inactive: all assays above

N#C[C@@H]1CC(F)(F)CN1C(=O)CNC1CC2CCC(C1)N2c1ncccn1 (stereo not given in full)
not listed: [5]
inactive: all other assays above

NCC(F)(F)C(F)(F)C(F)(F)C(F)(F)C(F)(F)C(F)(F)C(F)(F)F
not listed: [5]
inactive: all other assays above

CCCCC[C@H](O)CC(=O)CCc1ccc(O)c(OC)c1
not listed: [5]
inactive: all other assays above

O=c1c(-c2ccc(O)cc2)coc2cc(O)ccc12
active: [6] 410 nM [middle of 4 runs]
not listed: [5]
inactive: all other assays above

Cc1ccc(S(=O)(=O)O)c(C)c1
not listed: [5]
inactive: all other assays above

CCOC(=O)CC(O)(CC(=O)OCC)C(=O)OCC
not listed: [5]
inactive: all other assays above

CC(C)(C)c1cccc(C(C)(C)C)c1O
active: [1] 188 µM | [7] 166 µM
not listed: [5]
inactive: all other assays above

CC(=O)NC1(c2cccc(F)c2)CCN(CC[C@@]2(c3ccc(Cl)c(Cl)c3)CN(c3ccccc3)C(=O)CO2)CC1
active: [4] 28.5 µM | [6] 33 µM | [7] 51.9 µM
not listed: [5]
inactive: all other assays above

CCCCC(CC)COC(=O)CCCCC(=O)OCC(CC)CCCC (stereo not given)
inactive: all assays above

Cc1cc(CCN2CCN(c3nsc4ccccc34)CC2)cc2c1NC(=O)CC2(C)C
active: [4] 4.06 µM
not listed: [5]
inactive: all other assays above

O=C(/C=C/c1ccc(O)cc1)CC(=O)/C=C/c1ccc(O)cc1
active: [2] 26.7 µM | [4] 11.5 µM
inactive: all other assays above

C=C(C)C(=O)OCCC(F)(F)C(F)(F)C(F)(F)C(F)(F)C(F)(F)C(F)(F)F
active: [6] 57.4 µM and 150 µM
not listed: [5]
inactive: all other assays above

CC(C)CCCCCCOC(=O)CCCCC(=O)OCCCCCCC(C)C
not listed: [5]
inactive: all other assays above
